For 12 compounds, z-score and composite z-score results are on record in PubChem BioAssay.

Test [1] can be described thus: resazurin metabolic signal in HepG2 cells – cell-based, resazurin fluorescence, 24 h, PK04 Diversity Set, profiling panel (AID 1172). Note: test concentration not given here. The following applies: HepG2 viability, higher = more signal. On the technique in general: Alamar Blue is a resazurin reagent that responds to reducing activity.
A short description of test [2]: budding yeast growth changes without added modifier – OD600, strain BY4716, 24 h, basal condition, primary screen (AID 1173). The following applies: S. cerevisiae BY4716 growth, OD600, 24 h; higher = more signal, called active from +8 up or from −8 down.
A short description of test [3]: viability profiling in MM1S myeloma cells – cell-based, resazurin fluorescence, basal, 24 h, PK04 Diversity Set, profiling panel (AID 1174).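 Note: MM1S multiple myeloma cell line; test concentration not given here.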 The following applies: higher = more signal, called active from +8 up or from −8 down.
For test [4], the target named is Dihydroorotate dehydrogenase (quinone), mitochondrial (Plasmodium falciparum (isolate 3D7)) (UniProt Q08210). The test is described as follows: inhibition of P. falciparum DHODH – biochemical, C-terminal His tag, absorbance 600 nm, primary screen (AID 1175).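 Note: recombinant parasite enzyme with a five histidine tag at its C terminus; test concentration not given here.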 The following applies: PfDHODH enzyme, DCIP absorbance 600 nm; higher = more signal, called active from +8 up or from −8 down.

Test [5] can be described thus: inhibition of PAO1 biofilm formation – strain PAO1, LB-PBS medium, absorbance 600 nm, primary screen (AID 1176). Note: test concentration not given here. The following applies: P. aeruginosa PAO1 growth/biofilm, A600, 12 h; higher = more signal.
Test [6] in a line: growth modulation of vineyard yeast isolate – strain RM11-1a, OD600, basal, 24 h, primary screen (AID 1177).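 Note: cultures grown under basal conditions with no added stressor; test concentration not given here.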 The following applies: S. cerevisiae RM11-1a growth, OD600, 24 h; higher = more signal, called active from +8 up or from −8 down.
The nature of test [7]: growth of efflux-deficient E. coli DRC39 – strain DRC39, OD650, 24 h, E. coli filamentation inducers, primary screen (AID 1178).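 Note: growth measured as culture turbidity by optical density at 650 nm; test concentration not given here.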 The following applies: E. coli DRC39 acrAB, higher = more signal, called active from +8 up or from −8 down.
Test [8] is described as follows: growth of efflux-deficient E. coli DRC39 – strain DRC39, OD650, 48 h, E. coli filamentation inducers, primary screen (AID 1179).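 Note: screen aims at cell division blockers that make cells filament.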 The following applies: E. coli DRC39 delta-acrAB growth, higher = more signal, called active from +8 up or from −8 down.
Test [9] can be described thus: viability profiling in RPMI8226 myeloma cells – cell-based, resazurin fluorescence, basal, 24 h, PK04 Diversity Set, profiling panel (AID 1180).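 Note: RPMI8826 multiple myeloma cell line at 5000 cells per well; test concentration not given here.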 The following applies: higher = more signal.
The target of test [10] is E3 ubiquitin-protein ligase XIAP (Homo sapiens) (UniProt P98170). Put plainly: small molecules binding XIAP protein – biophysical, small-molecule microarray, fluorescence 635 nm, primary screen (AID 1181).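 Note: score merges 667 nm emission and signal to noise over triplicate slides.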 The following applies: higher = more signal.

Calls of active or inactive are those of the source. Unless noted, the rule behind the calls is not given here.

E3 ubiquitin-protein ligase XIAP (Homo sapiens), sequence (P98170 whole entry, looked up): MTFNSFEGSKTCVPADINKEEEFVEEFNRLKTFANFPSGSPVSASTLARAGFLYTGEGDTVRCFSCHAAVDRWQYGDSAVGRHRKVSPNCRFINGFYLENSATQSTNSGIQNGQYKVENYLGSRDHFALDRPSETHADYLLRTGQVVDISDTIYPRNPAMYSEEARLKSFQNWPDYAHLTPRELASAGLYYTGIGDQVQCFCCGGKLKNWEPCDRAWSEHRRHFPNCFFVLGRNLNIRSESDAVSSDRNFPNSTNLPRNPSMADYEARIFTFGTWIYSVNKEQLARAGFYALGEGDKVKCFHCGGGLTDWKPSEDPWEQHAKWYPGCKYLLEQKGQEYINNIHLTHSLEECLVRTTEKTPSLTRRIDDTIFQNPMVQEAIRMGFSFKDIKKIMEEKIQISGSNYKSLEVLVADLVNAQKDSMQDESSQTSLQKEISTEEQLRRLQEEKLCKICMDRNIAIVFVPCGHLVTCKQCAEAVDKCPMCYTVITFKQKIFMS
Dihydroorotate dehydrogenase (quinone), mitochondrial (Plasmodium falciparum (isolate 3D7)), sequence (Q08210 whole entry, looked up): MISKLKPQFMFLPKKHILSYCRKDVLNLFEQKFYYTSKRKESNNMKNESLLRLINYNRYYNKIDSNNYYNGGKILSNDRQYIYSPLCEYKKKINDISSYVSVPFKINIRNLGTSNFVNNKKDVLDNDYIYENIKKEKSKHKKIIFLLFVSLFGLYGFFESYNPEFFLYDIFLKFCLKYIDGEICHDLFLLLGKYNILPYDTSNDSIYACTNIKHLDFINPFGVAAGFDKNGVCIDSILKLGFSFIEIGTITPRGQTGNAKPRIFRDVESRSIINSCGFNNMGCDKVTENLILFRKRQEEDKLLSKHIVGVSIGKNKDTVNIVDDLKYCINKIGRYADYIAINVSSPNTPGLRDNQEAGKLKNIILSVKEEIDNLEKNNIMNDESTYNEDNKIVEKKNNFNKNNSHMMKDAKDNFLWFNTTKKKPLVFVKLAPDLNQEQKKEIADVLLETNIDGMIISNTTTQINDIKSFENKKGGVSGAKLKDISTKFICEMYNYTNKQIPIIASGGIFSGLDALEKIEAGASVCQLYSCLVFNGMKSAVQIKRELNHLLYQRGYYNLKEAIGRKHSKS

Take `CC(C)C[C@@H]1NC(=O)[C@H]2C[C@@H](C(=O)O)[C@@H](c3ccc(O)cc3)N2C1=O`: the z-score in [1] is 0.374; in test [2], 0.0437 (inactive); in test [3], 0.816 (inactive); in [5], -0.86 (inactive); in [6], 1.58 (inactive); in [7] it was -0.139 (inactive). Moreover, the results for the z-score in test [8] and in [9] were -0.456 (inactive) and 0.453, respectively. Moreover, the values for the composite z-score in test [4] and in test [10] were 0.425 (inactive) and -0.125, respectively.
For the compound `CCN1C(=O)[C@H]2[C@H]3[C@H](O)C=CC(=O)[C@@H]3CC[C@H]2C1=O`, the z-score in test [1] was 0.384; in test [2] it was -0.067 (inactive); in [3], 0.442 (inactive); in test [5], -0.519 (inactive); in [6] it was 0.197 (inactive); in test [7] it was 0.484 (inactive). The z-score is 0.205 (inactive) in test [8] and -0.194 in [9]. For the same compound, the composite z-score in test [4] is -0.28 (inactive); in test [10], -0.133.
As to `COC(=O)CC=C[C@@H](C)[C@@H](C=NO[C@H](C)c1cn([C@@H]2COC[C@H]2O)nn1)OC`, the z-score in test [1] was -0.879; in test [2] it was -0.435 (inactive); in test [3] it was -0.179 (inactive); in [5] it was 0.666 (inactive); in [6], 0.0782 (inactive); in [7] it was 0.773 (inactive). Further, the z-score in test [8] is 0.878 (inactive); in [9], -0.359. Moreover, the composite z-score in test [4] was -0.295 (inactive); in test [10] it was -0.0206.
`C[C@H]1CC[C@@H](C(=O)O)N[C@@H]1c1ccc(C#CCN(C)C)cc1`: the z-score in test [1] was 0.378; in [2], -1.07 (inactive); in test [3], 0.584 (inactive); in [5] it was -0.458 (inactive); in test [6], -0.191 (inactive); in test [7], 0.554 (inactive). The z-score in [8] is 0.15 (inactive); in [9] it was 0.22. In addition, the composite z-score is 0.666 (inactive) in test [4] and 0.256 in [10].
In the case of `CCN(CC)c1ccc(N2CC=CC34O[C@@H]5/C=C\CCC(C)OC(=O)C5[C@H]3C(=O)N(CCCO)[C@@H]4C2=O)cc1` (stereo not given in full), the z-score is -0.649 in [1]; 1.09 (inactive) in test [2]; 0.267 (inactive) in [3]; -0.745 (inactive) in [5]; 1.21 (inactive) in test [6]; 0.692 (inactive) in [7]. Further, the figures for the z-score in test [8] and in [9] were 0.562 (inactive) and 0.47, respectively. Also, the composite z-score in [4] was 0.424 (inactive); in test [10], -0.0243.
For `Cc1ccc(S[C@]2(C(=O)O)CC(=O)N(Cc3ccccc3)[C@@H]2c2ccc(CO)cc2I)cc1`, the z-score in test [1] is -0.201; in test [2], -3.44 (inactive); in test [3], -2.14 (inactive); in test [5], 0.649 (inactive); in test [6], -1.44 (inactive); in [7] it was -0.256 (inactive). In addition, the results for the z-score in [8] and in test [9] were -0.246 (inactive) and -1.26, respectively. The results for the composite z-score in [4] and in [10] were -0.975 (inactive) and -0.287, respectively.
As for `C[C@H](c1ccccc1)N1C(=O)[C@H]2[C@H]3[C@H](O)[C@H](O)CC(=O)[C@@H]3CC[C@H]2C1=O`, the z-score in test [1] was -0.353; in test [2] it was 0.205 (inactive); in test [3], -0.486 (inactive); in [5] it was 0.544 (inactive); in test [6], -0.897 (inactive); in test [7], -0.159 (inactive). Also, the z-score is -0.0569 (inactive) in test [8] and -0.523 in [9]. Besides, the composite z-score in test [4] was -0.303 (inactive); in [10] it was -0.0826.
Turning to `CCc1cc2c(nc1CC)CCN(CCC(C)=NOC[C@@H](O)COCc1ccco1)C2`, the z-score in test [1] was -0.596; in test [2], -1.12 (inactive); in [3] it was -0.24 (inactive); in [5], -0.0174 (inactive); in test [6], -0.727 (inactive); in [7], 0.377 (inactive). The z-score is 0.389 (inactive) in [8] and -0.0388 in test [9]. Besides, the values for the composite z-score in test [4] and in test [10] were -0.127 (inactive) and 0.183, respectively.
For the compound `COc1ccc(O[C@H]2C=C[C@@H](c3ccccc3)O[C@@H]2COC(=O)CCC(C)=NOCC[C@@H]2C=C[C@H](OC(C)=O)[C@@H](COC(C)=O)O2)cc1`, the z-score in test [1] was 0.453; in test [2], 1.51 (inactive); in test [3] it was 0.595 (inactive); in [5], -0.455 (inactive); in test [6], 0.893 (inactive); in [7], 0.265 (inactive). The z-score in [8] is -0.0862 (inactive); in test [9], 0.485. Also, the composite z-score in [4] was -0.64 (inactive); in test [10], 0.388.
As for `C=C(CCCC)C(=O)CC[C@@H](OC(C)=O)c1cccc(OCCO)c1`, the z-score in [1] is -0.749; in [2], -17.8 (active); in test [3] it was -1.01 (inactive); in [5], 0.367 (inactive); in test [6], -19.2 (active); in test [7] it was -0.55 (inactive). The z-score in [8] was -0.528 (inactive); in [9], -1.07. Also, the composite z-score in [4] is -3.64 (inactive); in test [10] it was 0.136.
Take `CC(C)(C)N1C(=O)[C@H]2[C@H]3[C@H](O)[C@H](O)CC(=NOCc4ccccc4)[C@@H]3CC[C@H]2C1=O`: the z-score is -1.74 in [1]; -0.245 (inactive) in test [2]; -0.637 (inactive) in test [3]; 0.246 (inactive) in [5]; -2.23 (inactive) in [6]; -0.474 (inactive) in [7]. The z-score was -0.0278 (inactive) in [8] and -1.34 in test [9]. For the same compound, the composite z-score in test [4] is -1.36 (inactive); in test [10], -0.0735.
As to `C[C@@H](c1ccccc1)N1C(=O)[C@H]2[C@H]3[C@H](O)C=CC(=O)[C@@H]3CC[C@H]2C1=O`, the z-score is -0.0507 in test [1]; -0.697 (inactive) in [2]; 0.711 (inactive) in test [3]; -0.319 (inactive) in test [5]; -0.701 (inactive) in test [6]; 0.0826 (inactive) in test [7]. Moreover, the figures for the z-score in test [8] and in test [9] were -0.286 (inactive) and 0.982, respectively. In addition, the composite z-score in test [4] is -0.366 (inactive); in test [10] it was 0.126.
